In PubChem BioAssay AID651638 (Johns Hopkins Ion Channel Center, 2012):
The campaign covered roughly 2,400 compounds. About 2,400 (100%) were called active.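 Rule for the calls: active = ratio percent of control, averaged over triplicates, above buffer control mean plus 5 SD (cut at about 64% in these data); inactive = the rest.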 So high a share suggests a set chosen from earlier hits. The list is a sample of the results.

Molecular target: Potassium channel subfamily K member 3 (Homo sapiens) (UniProt O14649)
Sequence (O14649 whole entry, looked up): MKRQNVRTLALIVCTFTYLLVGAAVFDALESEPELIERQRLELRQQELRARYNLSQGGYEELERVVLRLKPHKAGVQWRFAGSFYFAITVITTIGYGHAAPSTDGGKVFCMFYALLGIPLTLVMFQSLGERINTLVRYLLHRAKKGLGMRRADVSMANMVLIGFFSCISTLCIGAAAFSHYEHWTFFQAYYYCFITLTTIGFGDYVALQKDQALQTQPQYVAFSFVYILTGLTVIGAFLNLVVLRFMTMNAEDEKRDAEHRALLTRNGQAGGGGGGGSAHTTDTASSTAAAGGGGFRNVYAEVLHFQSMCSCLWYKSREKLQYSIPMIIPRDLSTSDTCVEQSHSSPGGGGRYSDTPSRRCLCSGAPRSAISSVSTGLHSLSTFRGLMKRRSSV
Assay: TASK1 potassium channel blockade, triplicate retest – CHO cells, FluxOR thallium flux, confirmation (AID 651638);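 note: ratio is the fluorescence rise from min to max over baseline after thallium stimulus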
Conditions: CHO-KCNK3 thallium flux, FluxOR fluorescence; at 10 µM; stronger effect = higher value; 0% buffer, 100% carvedilol maximal block

Ratio percent of control, active:
CC(C)c1ccccc1OCC(O)CN(CC(O)COc1cccc2ccccc12)C(C)C (stereo not given) 119%, COC(=O)c1cc(NC2c3ccccc3C(=O)N2c2ccc(Cl)cn2)cc(C(=O)OC)c1 (stereo not given) 115%, O=C1c2ccccc2C2=Nc3ccccc3SC(c3ccccc3F)C12 (stereo not given) 128%, COc1cccc(COc2ccc(N(C)S(=O)(=O)c3ccccc3)cc2)c1 132%, O=C(c1cc(-c2ccc(O)cc2)on1)N1CCCc2ccccc21 76.7%, CSc1nccc(NC(=O)c2ccc(C(C)(C)C)cc2)n1 116%, CCCCC(=O)Nc1ccccc1N1CCN(c2ccc(F)cc2)CC1 102%, CN(CCC(=O)Nc1cc(S(=O)(=O)N(C)C)ccc1Cl)CC(=O)Nc1ccc(F)cc1 118%, O=C(Nc1ccccc1)O/N=C1\CCCCC1c1ccc([N+](=O)[O-])cc1[N+](=O)[O-] (stereo not given) 118%, CC[n+]1cc(C)ccc1/C=C/c1ccc(N(C)C)cc1 143%, COc1cc(C(=O)Nc2oc(-c3ccccc3)c(-c3ccccc3)c2C#N)cc(OC)c1OC 119%, COc1cc(/C=C(\C#N)c2nc3ccccc3[nH]2)ccc1O 125%, [O-][n+]1ccc(OCc2ccccc2)cc1 73%, CC(=O)N(C1=C(Cl)C(=O)c2ccccc2C1=O)c1ccc(C(=O)O)cc1 136%, CCN(CC)CCN(C(=O)c1cc(Cl)sc1Cl)c1nc2cc3c(cc2s1)OCO3 121%, C=CCSc1nnc(N2C(=O)C(O)=C(C(=O)c3ccco3)C2c2ccc(F)cc2)s1 (stereo not given) 92%, Cc1cc(C)c(S(=O)(=O)c2ccccc2)c(OC(=O)c2c(F)cccc2Cl)n1 78%, O=C(NCCc1ccccc1)c1ccc2c(c1)N(Cc1ccccc1)CCS2 108%, O=C(N/N=C/c1cccc(OCc2ccccc2)c1)c1ccc(Br)o1 116%, COc1ccccc1NC(=O)CSc1nc2sc(C)c(C)c2c(=O)n1Cc1ccco1 108%, FC(F)(F)c1cccc(NC(=S)Nc2cccc(Cl)c2)c1 127%, O=C(Oc1ccc(Br)cc1C(=S)N1CCOCC1)c1cccc([N+](=O)[O-])c1 103%, CC(C)CCNC(=O)C(C)N(C(=O)Cn1nnc(-c2ccc(F)cc2)n1)C1CCCC1 (stereo not given) 74%, FC(F)(F)c1cc(-c2ccco2)nc(NCc2ccc(Cl)cc2)n1 126%, COc1ccc(-c2nc(CCNC(=O)c3ccc(Br)o3)cs2)cc1 84.7%, CSc1cccc(NC(=S)N(C(C)C)C(C)c2ccccn2)c1 (stereo not given) 98.3%, S=C(Nc1cccc(Br)c1)N1CCn2cccc2C1c1cccnc1 (stereo not given) 79.7%, COc1ccccc1C(c1nnnn1C(C)(C)C)N1CCN(Cc2ccccc2)CC1 (stereo not given) 109%, COc1ccc(CC(=O)Nc2nc(-c3ccc(F)c(F)c3)cs2)cc1OC 134%, Cc1cccc(NC(=O)c2sc3nc4c(c(-c5ccco5)c3c2N)CCC4)c1 115%, Cc1cccc(-c2nc3ccc(C(=O)NCCN4CCN(C)CC4)cc3nc2-c2cccc(C)c2)c1 106%, c1ccc2c(NC3C4CC5CC(C4)CC3C5)nc(N3CCOCC3)nc2c1 (stereo not given) 122%, CCC(C)(C)n1nnnc1C(c1cccs1)N1CCN(c2nc3ccccc3s2)CC1 (stereo not given) 112%, COc1cccc(CNc2nc(C(F)(F)F)nc3ccccc23)c1 125%, CCn1ncc(Br)c1C(=O)Nc1cc(C)ccc1F 87.3%, O=C(NCCc1c[nH]c2ccccc12)c1cccc(Br)c1 118%, N#Cc1ccc(S(=O)(=O)NCC(=O)OCC(=O)NCCc2ccccc2)cc1 63%, CCc1cc(C(c2ccccc2OC)N2CCOCC2)c(NC(=O)c2ccccc2)s1 (stereo not given) 102%, O=C(CSc1nc(Nc2ccccc2)nc(N2CCOCC2)n1)Nc1cc(Cl)ccc1O 127%, CC(Oc1cccc(NC(=O)c2cccs2)c1)C(=O)c1ccccc1 (stereo not given) 103%, CCCCCCCCCCCCN1C(=O)CSC1c1cccnc1 (stereo not given) 125%, CSCc1cc(N(C)C)nc(SCc2ccc(Cl)cc2Cl)n1 115%, Cc1cccc2cc(CN(Cc3nnnn3Cc3ccccc3)C3CCCC3)c(=O)[nH]c12 115%, COc1ccc(CN(C)C(=O)c2cc(-c3ccc(C)cc3C)nc3ccccc23)c(OC)c1OC 129%, O=C(Cn1cc(C(=O)c2cccs2)c2ccccc21)NCc1cccs1 116%, COc1cccc(C(=O)NCCSc2ccc(Br)cc2)c1 92.3%, Cc1nc(N2CCN(c3ccccn3)CC2)c2c(C)c(C(=O)Nc3ccc(F)c(Cl)c3)sc2n1 129%, N#Cc1cccc(NC(=O)COC(=O)c2ccccc2C(=O)c2ccc(Cl)c([N+](=O)[O-])c2)c1 135%, O=C(Nc1ccccc1N1CCCC1)c1ccc2ccccc2c1 134%, Cc1cc(NC(=O)Nc2ccc(Cl)cc2)n(-c2ccccc2)n1 100%, COc1ccccc1N1CCN(/N=C\C(Br)=C\c2ccccc2)CC1 89.7%, Oc1ccc(/C=N/Nc2nc(-c3ccccc3F)nc3ccccc23)c(O)c1 93.3%, COc1cccc(NC(=S)N(CCc2c(C)[nH]c3ccccc23)Cc2ccco2)c1 113%, CCCCCCCCCCOC(=O)Cn1c(COc2cccc(OC)c2)[n+](C)c2ccccc21 119%, O=C(CNCCC1=CCCCC1)Nc1ccccc1N1CCCCCC1 113%, C=CCN(C(=O)c1cc(C)cc(C)c1)C1(C(=O)Nc2ccccc2)CCN(C(C)C)CC1 93%, O=C(N/N=C/c1sc(N2CCCCC2)nc1-c1cccs1)c1cccnc1 123%, COc1ccc(Cl)cc1NC(=O)C(C)N1CCc2ccccc21 (stereo not given) 96.3%, Cc1cc(C)c(C#N)c(SCc2ccc3c(c2)OCO3)n1 137%, Cc1cccc(C)c1N1CCN(S(=O)(=O)N2CCCCC2)CC1 122%, COc1ccc(S(=O)(=O)NCCCCOc2ccc(Cl)cc2)cc1 123%, CCOc1ccccc1Oc1cn[nH]c1-c1ccc(OC)cc1O 114%, Cc1nonc1C1CCCN1C(=O)c1cc(COc2cccc(C(F)(F)F)c2)on1 (stereo not given) 87.3%, C=CCc1cc(S(=O)(=O)c2ccc(O)c(CC=C)c2)ccc1O 106%, Cc1ccc(NC(=S)N2CCCC(c3ccccc3)=N2)cc1 97.7%, CC(=O)c1ccccc1OCc1ccc(C(=O)c2ccccc2)cc1 121%, CC(C(=O)NCC1CCCCC1)N(C)Cc1cccc(Cl)c1 (stereo not given) 114%, CC(NCc1cccs1)C(=O)Nc1cc(Cl)cc(Cl)c1 (stereo not given) 96.3%, COc1cccc(/C=N/Nc2cc(C)nc(-c3ccccc3O)n2)c1O 134%, COc1cccc(CN(C)CC(O)COC(c2ccccc2)c2ccccc2C)c1 (stereo not given) 110%, CC(=O)Nc1cccc(OCC(=O)/C=C2\N(C)c3ccccc3C2(C)C)c1 124%, O=C(Nn1c(SCc2ccc([N+](=O)[O-])cc2)nc2ccccc2c1=O)c1ccc(F)cc1 139%, Cc1ccc(NC(=O)c2cc([N+](=O)[O-])ccc2Cl)c(O)c1 119%, Cc1cc(OCCCCOc2ccc(C#N)cc2)ccc1[N+](=O)[O-] 119%, Cc1nc2ccccc2cc1OCc1ccc(F)cc1 134%, C=CCN(N=Nc1cccc([N+](=O)[O-])c1)c1cccc([N+](=O)[O-])c1 109%, CCc1ccc2nc3sc(C(=O)Nc4nnc(CC)s4)c(N)c3cc2c1 116%, C=CCSc1nsc(NC(=O)Nc2cccc(C(C)=O)c2)n1 109%, CC(Sc1nc2ccccc2c(=O)n1Cc1ccco1)C(=O)c1ccccc1 (stereo not given) 97%, Cc1c(C(=O)N2CCCc3ccccc32)sc2nc(-c3ccccc3)cn12 102%, CN1CCc2ccccc2C1Cc1ccccc1NC(=O)c1sc2ccccc2c1Cl (stereo not given) 114%, CS/C(=C\C(=O)c1ccco1)Nc1ccccc1Cl 95%, c1ccc(C(c2ccccc2)N2CCN(Cc3nnnn3C3CCCCC3)CC2)cc1 118%, COCCNc1cc(-c2ccccc2)nc2cc(-c3cccc(F)c3)nn12 130%, Cc1ccc(NC(=O)COC(=O)CNC(=O)c2ccc(Cl)cc2Cl)cc1S(=O)(=O)N1CCOCC1 89%, N#Cc1nc(Cc2cccc3ccccc23)oc1NCc1ccc2c(c1)OCO2 96%, Clc1cccc(-c2nc(NCC3CCCO3)c3ccccc3n2)c1 (stereo not given) 130%, COc1cc(Cl)c(S(=O)(=O)N2CCN(Cc3ccc4c(c3)OCO4)CC2)cc1Cl 107%, CCOc1ccc(C2c3[nH]c4ccccc4c3CCN2Cc2cccn2-c2ncccn2)cc1 (stereo not given) 117%, CCc1nc(SCC(=O)NNC(=O)c2ccc(C)cc2)c2ccccc2n1 78%, COc1ccc(C2Nc3ccccc3C(=O)N2Cc2ccccc2)cc1Cn1nnc2ccccc21 (stereo not given) 110%, Cc1ccc(S(=O)(=O)NCc2cn3ccsc3n2)c(C)c1 64%, COc1ccc([N+](=O)[O-])cc1-c1nc2ccccc2nc1-c1ccccc1 127%, N/C(Cc1ccc([N+](=O)[O-])cc1)=N\OC(=O)COc1ccc2ccccc2c1 112%, CSc1nnc2c(n1)OC(c1ccsc1)N(C(C)=O)c1ccccc1-2 (stereo not given) 106%, CC(=O)N1CCCc2cc(S(=O)(=O)N3CCCC(C(=O)N4CCN(c5cccc(Cl)c5)CC4)C3)ccc21 (stereo not given) 119%, Cc1cccc(C(=O)Nc2ccccc2N2CCN(c3ccc(F)cc3)CC2)c1 119%, COc1ccc2c(c1)C(c1cccs1)=NNC(c1cccnc1)=N2 73.3%, Cc1cccc(N(Cc2ccccc2)C(=O)c2ccccc2F)c1 88.3%, COc1ccc(C(C)=O)cc1COc1ccc(Cl)c(C)c1 117%, Cc1nc(N2CCN(c3ccccn3)CC2)c2c(C)c(C(=O)Nc3ccc(F)cc3)sc2n1 125%, Cc1nc(N2CCOCC2)c2c(C)c(C(=O)Nc3ccc(C(F)(F)F)cc3)sc2n1 136%, FC(F)(F)c1cccc(-c2cc3ccccc3nc2N2CCCC2)c1 101%, O=C(Nc1cccc(S(=O)(=O)Nc2ccc(Cl)cc2)c1)c1ccc2c(c1)OCCO2 105%, CCCc1cc(C(=O)N2CCCC(CO)(CCCc3ccccc3)C2)n(C)n1 (stereo not given) 103%, COc1ccc(Nc2ncnc3sc(-c4ccccc4)cc23)c(OC)c1 112%, CCCOc1ccc2c3c(c(=O)oc2c1OCCC)CCC3 111%, CC(C)c1cc(C(=O)N/N=C/c2ccoc2)c(O)c(C(C)C)c1 123%, CCCC(=O)Nc1ccc(Cl)c(NC(=O)c2ccc(Br)o2)c1 92.7%, O=C(CC1NCCc2ccccc21)Nc1cccc(Cl)c1 (stereo not given) 115%, COC(=O)C1=C(C)N(C(C)c2ccccc2)C(=O)/C1=C\c1ccco1 (stereo not given) 105%, Cc1cccc2c1-c1sc(C(=O)NCCCN3CCc4ccccc4C3)cc1CO2 90.3%, O=C(Nc1cccc(Cl)c1)Nc1ccccc1NS(=O)(=O)c1cccs1 138%, COc1ccc(CCNC(=O)c2ccccc2OCc2ccccc2)cc1 101%, COC(=O)c1ccc(COC(=O)C2CCN(S(=O)(=O)c3c(Cl)cccc3Cl)CC2)o1 85.3%
